Several values for one entry are separate records, joined by “and”; a condition that tells them apart may be missing. Equal entries are not always repeated. Results filed as inconclusive are left out. Some compounds were tested as several samples or in several runs, with calls that do not always agree. Activity calls are given as the source filed them. Calls follow the shape of the dose curve; as a rule, active = well fitted curve in the direction sought with a large enough effect; inconclusive = small, poorly fitted or top-dose-only effect, or another doubt; inactive = no such curve, though single readings can be large; an effect the other way counts as inactive or inconclusive.

Test [1] is described as follows: BET inhibitor-based combinations targeting novel dependencies in MECOM-rearranged (r) AML: SET-2 cell line (AID 2202231). Also: nearly all actives have a fitted effect of over 35% in size.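 As to viability: plate controls were DMSO treated cells for no effect and wells without cells for full effect.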 The conditions noted are these: SET-2 AML cells viability, CellTiter-Glo luminescence, 48 h; viability: stronger effect = lower value, concentration not given here. The gist of the method: (§1)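 Here, 11-point titrations of each agent were applied to 500 seeded cells and incubated 48 hr; CellTiter-Glo signal, scaled against DMSO and empty wells, was integrated as AUC, then Z-scored within the individual line.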
(In general: In ATP-based viability assays light output follows the ATP content of the culture.)

A short description of test [2]: BET inhibitor-based combinations targeting novel dependencies in MECOM-rearranged (r) AML: OCI-AML3 cell line (AID 2202232). Also: nearly all actives have a fitted effect of over 35% in size. As to conditions: CellTiter-Glo luminescence, 48 h; Potency: OCI-AML3 viability; series mostly up to 46 µM. The gist of the method: as §1
Test [3] in a line: BET inhibitor-based combinations targeting novel dependencies in MECOM-rearranged (r) AML: MV-4-11 cell line (AID 2202233). Also: nearly all actives have a fitted effect of over 45% in size. The conditions noted are these: MV-4-11 AML viability, CellTiter-Glo luminescence, 48 h; series mostly up to 46 µM. The gist of the method:
(§2)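 Normalized to DMSO and empty-well controls, the luminescence data from CellTiter-Glo after 48 hr drug exposure were fitted across 11 concentrations. Reported metrics are area under the dose-response curve and its Z-transformed form.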

Test [4] can be described thus: BET inhibitor-based combinations targeting novel dependencies in MECOM-rearranged (r) AML: HNT-34 cell line (AID 2202234). Also: nearly all actives have a fitted effect of over 35% in size. The conditions noted are these: HNT-34 AML viability, CellTiter-Glo luminescence, 48 h; series mostly up to 46 µM. The gist of the method:
as §2

Test [5] is described as follows: BET inhibitor-based combinations targeting novel dependencies in MECOM-rearranged (r) AML: UCSD-AML1 cell line (AID 2202235). Also: nearly all actives have a fitted effect of over 40% in size. The conditions noted are these: UCSD-AML1 AML cells viability, CellTiter-Glo, 48 h; series mostly up to 46 µM. A digest of the protocol:
as §2

The nature of test [6]: BET inhibitor-based combinations targeting novel dependencies in MECOM-rearranged (r) AML: AML-191 cell line (AID 2202236; also: nearly all actives have a fitted effect of over 35% in size). As to conditions: AML-191 viability, CellTiter-Glo luminescence, 48 h; series mostly up to 46 µM. The gist of the method: as §1
The nature of test [7]: BET inhibitor-based combinations targeting novel dependencies in MECOM-rearranged (r) AML: AML-194 cell line (AID 2202237; also: nearly all actives have a fitted effect of over 40% in size). The conditions noted are these: AML-194 (MECOM-r AML) viability, CellTiter-Glo, 48 h; series mostly up to 46 µM. A digest of the protocol: as §1
Potency is read from the fitted curve at half-maximal effect.

For the compound `C[N+](C)(C)CC(=O)O`, in test [1], the viability (commonly a read-out of living cells in per cent, often relative to untreated cells) was 112% (inactive). Besides, the Potency entry in test [2], in test [3], in test [4], in test [5], in test [6] and in test [7] was “inactive” in each case.
`C[C@@H](O)[C@@H]1NC(=O)[C@H](CCCCN)NC(=O)[C@@H](Cc2c[nH]c3ccccc23)NC(=O)[C@H](Cc2ccccc2)NC(=O)[C@@H](NC(=O)[C@H](N)Cc2ccccc2)CSSC[C@@H](C(=O)N[C@H](CO)[C@@H](C)O)NC1=O`: the viability in test [1] was 114% (inactive). Also, the Potency entry in test [2], in test [3], in test [4], in test [5], in test [6] and in test [7] was “inactive” each time.
Turning to `C/C(=C\c1csc(C)n1)[C@@H]1C[C@@H]2O[C@]2(C)CCC[C@H](C)[C@H](O)[C@@H](C)C(=O)C(C)(C)[C@@H](O)CC(=O)N1`, the Potency is 0.0525 µM (active) in test [1]; 20.9 nM (active) in test [2]; 33.2 nM (active) in test [3]; 14.8 nM (active) in test [4]; 16.6 nM (active) in test [5]; 23.5 nM (active) in test [6]. In test [7], the Potency was 29.5 nM (active).
On to `CC(C)(O)CS(=O)(=O)Nc1ccc2c(c1)CCN(C(=O)COc1cccnc1)C2`, for which the viability in test [1] was 108% (inactive). Moreover, the Potency is 23.5 nM (active) in test [2]; 105 nM (active) in test [3]; 66.1 nM (active) in test [4]; 332 nM (active) in test [5]; 66.1 nM (active) in test [6]. Further, in test [7], the Potency result is “inactive”.
Consider `C[C@]1(C(=O)N(CCCC(=O)O)Cc2cccc(Cl)c2)CCN1C(=O)c1csc2ccccc12`, for which the viability in test [1] was 108% (inactive). Further, the Potency entry in test [2], in test [3], in test [4], in test [5], in test [6] and in test [7] was “inactive” each time.
On to `CCc1c(-c2ccccc2C)nc2c(C#N)c[nH]n2c1=O`, for which the viability in test [1] was 112% (inactive) and 125% (inactive). The Potency entry in test [2], in test [3], in test [4], in test [6] and in test [7] was “inactive” in each case. Also, the Potency in test [5] is 1.2 nM (active) and inactive.
Consider `COCc1c(-c2ccc(NC(=O)Nc3cc(C(F)(F)F)ccc3F)c(F)c2)c2c(N)ncnn2c1CN1CCOCC1`, for which the Potency is 6.61 µM (active) in test [1]; 10500 nM (active) in test [2]; 26.3 nM (active) in test [3]; 2350 nM (active) in test [4]; 6610 nM (active) in test [5]; 5900 nM (active) in test [6]. In test [7], the Potency was 5900 nM (active).
As for `CN(CCOc1ccc(C[C@H](Nc2ccccc2C(=O)c2ccccc2)C(=O)O)cc1)c1ccccn1`, in test [1], the viability is 94.3% (inactive) and 95.3% (inactive). Moreover, the Potency entry in test [2], in test [3], in test [4], in test [5], in test [6] and in test [7] was “inactive” in each case.
For `CN1C(C(=O)Nc2ccccn2)=C(O)c2sccc2S1(=O)=O`, the viability in test [1] is 113% (inactive). The Potency result in test [2], in test [3], in test [4], in test [5], in test [6] and in test [7] was “inactive” in each case.
For `COC(=O)/C=C/C(=O)OC`, the viability in test [1] was 117% (inactive). Moreover, the Potency result in test [2], in test [3], in test [4], in test [5], in test [6] and in test [7] was “inactive” in each case.
`CN1CC(=O)N2[C@H](c3ccc4c(c3)OCO4)c3[nH]c4ccccc4c3C[C@@H]2C1=O`: in test [1], the viability was 116% (inactive). Besides, the Potency result in test [2], in test [3], in test [4], in test [5], in test [6] and in test [7] was “inactive” each time.
As to `CC(C)C(N)C(=O)OCC(CO)OCn1cnc2c(=O)[nH]c(N)nc21` (centres undefined), the viability in test [1] was 87% (inactive). Also, the Potency entry in test [2], in test [3], in test [4], in test [5], in test [6] and in test [7] was “inactive” throughout.
Take `CO[C@H]1/C=C/O[C@@]2(C)Oc3c(C)c(O)c4c(O)c(c5c(nc6cc(C)ccn65)c4c3C2=O)NC(=O)/C(C)=C\C=C\[C@H](C)[C@H](O)[C@@H](C)[C@@H](O)[C@@H](C)[C@H](OC(C)=O)[C@@H]1C`: the viability in test [1] was 111% (inactive). Also, the Potency result in test [2], in test [3], in test [4], in test [5], in test [6] and in test [7] was “inactive” throughout.
For `N=C(N)c1ccc2nc(-c3cc(CC(=O)N[C@@H](CC(=O)O)C(=O)O)cc(-c4cc(S(N)(=O)=O)ccc4O)c3O)[nH]c2c1`, the viability in test [1] is 117% (inactive). Further, the Potency result in test [2], in test [3], in test [4], in test [5], in test [6] and in test [7] was “inactive” each time.
Regarding `CCS(=O)(=O)Nc1ccc2[nH]c(O)c(C(=Nc3ccc(CN4CCCCC4)cc3)c3ccccc3)c2c1`, the Potency is 2.63 µM (active) in test [1]; 235 nM (active) in test [2]; 29.5 nM (active) in test [3]; 148 nM (active) in test [4]; 833 nM (active) in test [5]; 66.1 nM (active) in test [6]. In test [7], the Potency is 93.4 nM (active).
On to `CC1(C)O[C@@H]2C[C@H]3[C@@H]4C[C@H](F)C5=CC(=O)C=C[C@]5(C)[C@@]4(F)[C@@H](O)C[C@]3(C)[C@]2(C(=O)CO)O1`, for which the viability in test [1] is 113% (inactive). Moreover, the Potency entry in test [2], in test [3], in test [4], in test [5], in test [6] and in test [7] was “inactive” each time.
As for `CCC1=C[C@@H]2CN(C1)Cc1c([nH]c3ccccc13)[C@@](C(=O)OC)(c1cc3c(cc1OC)N(C)[C@H]1[C@@](O)(C(=O)OC)[C@H](OC(C)=O)[C@]4(CC)C=CCN5CC[C@]31[C@@H]54)C2`, the Potency in test [1] was 7.23 µM (active); in test [2] it was 257 nM (active); in test [3] it was 323 nM (active); in test [4] it was 229 nM (active); in test [5], 407 nM (active); in test [6], 645 nM (active). Moreover, the Potency in test [7] is 645 nM (active).
